Assay in all cases: protein-binding microarray (PBM); PBM: ~300 nM protein, 6 mM HEPES pH 7.8, 80 mM KCl, 0.5 mM EDTA, 0.5 mM EGTA, 6% glycerol, 35 ng/ul poly-dIdC, 1% milk, 1 h, room temperature; Ap Aiptasia and Nv Nematostella (sea anemones) / Co Capsaspora / Aq Amphimedon (sponge) / Dm Drosophila / Hu human; RHD is the Rel homology domain; high values mean tight binding
Details in all cases: dsDNA, one strand shown

One assay deals with T1, GST-Ap-NF-kB RHD (Exaiptasia pallida (Aiptasia), UniProt A0A913YAJ5 2-422).
T1 sequence: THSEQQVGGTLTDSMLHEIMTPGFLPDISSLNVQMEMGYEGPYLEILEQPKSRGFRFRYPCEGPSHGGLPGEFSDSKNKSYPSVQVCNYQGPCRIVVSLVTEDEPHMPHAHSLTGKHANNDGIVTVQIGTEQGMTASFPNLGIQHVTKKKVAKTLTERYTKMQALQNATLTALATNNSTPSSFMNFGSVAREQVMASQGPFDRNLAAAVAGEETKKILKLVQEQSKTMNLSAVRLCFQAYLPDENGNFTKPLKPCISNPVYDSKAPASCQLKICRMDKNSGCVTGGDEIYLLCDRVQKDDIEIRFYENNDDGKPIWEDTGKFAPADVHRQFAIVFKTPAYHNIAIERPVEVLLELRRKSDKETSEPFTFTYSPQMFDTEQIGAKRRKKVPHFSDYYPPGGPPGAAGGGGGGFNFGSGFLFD

Assay [1] addresses T2, GST-Nv-NF-kB (Cys allele) (Nematostella vectensis, UniProt E5G601 2-411).
T2 sequence: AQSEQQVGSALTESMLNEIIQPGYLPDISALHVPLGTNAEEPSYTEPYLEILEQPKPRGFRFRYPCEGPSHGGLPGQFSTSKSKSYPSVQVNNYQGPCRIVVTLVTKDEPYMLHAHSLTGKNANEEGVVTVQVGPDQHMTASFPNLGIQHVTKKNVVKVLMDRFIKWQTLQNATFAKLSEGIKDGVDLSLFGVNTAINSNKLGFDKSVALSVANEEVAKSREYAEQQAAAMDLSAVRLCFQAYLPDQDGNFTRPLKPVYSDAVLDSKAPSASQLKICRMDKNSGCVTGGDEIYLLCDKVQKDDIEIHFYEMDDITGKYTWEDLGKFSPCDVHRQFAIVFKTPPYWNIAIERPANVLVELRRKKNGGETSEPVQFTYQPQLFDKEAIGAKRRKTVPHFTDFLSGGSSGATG

The target of assay [2] is T3, GST-Nv-NF-kB (Ser allele) (Nematostella vectensis, UniProt A7UNT2 2-411).
T3 sequence: T2 sequence with Q21R, C66S, S207N, E215Q, V217A, E225K, A268E, D399E

Another assay concerns the target T4, GST-Co-NF-kB (Capsaspora owczarzaki, UniProt F1ARL5 200-546).
T4 sequence: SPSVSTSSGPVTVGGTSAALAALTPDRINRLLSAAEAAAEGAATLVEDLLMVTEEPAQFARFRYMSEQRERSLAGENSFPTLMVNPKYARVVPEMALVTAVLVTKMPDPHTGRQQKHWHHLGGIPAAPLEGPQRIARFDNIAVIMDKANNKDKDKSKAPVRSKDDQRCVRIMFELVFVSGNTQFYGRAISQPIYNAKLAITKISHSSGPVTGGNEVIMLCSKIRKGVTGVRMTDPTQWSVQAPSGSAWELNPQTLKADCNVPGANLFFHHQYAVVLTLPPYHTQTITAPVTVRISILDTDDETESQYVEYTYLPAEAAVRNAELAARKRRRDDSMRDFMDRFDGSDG

In another assay the target is T5, GST-Dm-Relish (Drosophila melanogaster, UniProt Q94527 99-473).
T5 sequence: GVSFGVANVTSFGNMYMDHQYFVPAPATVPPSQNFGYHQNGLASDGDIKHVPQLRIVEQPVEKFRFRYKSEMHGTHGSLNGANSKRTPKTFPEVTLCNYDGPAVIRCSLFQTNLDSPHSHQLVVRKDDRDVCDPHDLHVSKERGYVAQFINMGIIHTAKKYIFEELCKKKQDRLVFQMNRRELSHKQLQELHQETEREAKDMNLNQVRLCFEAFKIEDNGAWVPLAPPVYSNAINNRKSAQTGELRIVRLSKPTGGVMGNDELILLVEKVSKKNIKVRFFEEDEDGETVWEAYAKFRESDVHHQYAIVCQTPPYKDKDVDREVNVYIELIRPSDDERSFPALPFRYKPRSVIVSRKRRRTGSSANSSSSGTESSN

Another assay deals with T6, GST-Aq-NF-kB (Amphimedon queenslandica, UniProt A9Y5G7 2-389).
T6 sequence: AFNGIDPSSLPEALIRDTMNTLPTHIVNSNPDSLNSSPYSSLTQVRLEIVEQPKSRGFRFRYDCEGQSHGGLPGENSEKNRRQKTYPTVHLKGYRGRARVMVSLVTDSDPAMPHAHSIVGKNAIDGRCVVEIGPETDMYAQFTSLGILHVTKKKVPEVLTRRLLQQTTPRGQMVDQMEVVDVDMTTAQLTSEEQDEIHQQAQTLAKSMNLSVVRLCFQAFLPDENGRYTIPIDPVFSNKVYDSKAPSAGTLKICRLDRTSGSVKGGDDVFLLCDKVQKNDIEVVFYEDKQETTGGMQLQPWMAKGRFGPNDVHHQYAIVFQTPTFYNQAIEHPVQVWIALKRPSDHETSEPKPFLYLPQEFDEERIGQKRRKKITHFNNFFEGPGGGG

Another assay addresses GST-Hu-p50 (Homo sapiens, UniProt P19838 7-356).

These results are taken from publication PMC5700166.

Substitutions are numbered along the chain they refer to.

GST-Hu-p50, sequence (P19838 7-356): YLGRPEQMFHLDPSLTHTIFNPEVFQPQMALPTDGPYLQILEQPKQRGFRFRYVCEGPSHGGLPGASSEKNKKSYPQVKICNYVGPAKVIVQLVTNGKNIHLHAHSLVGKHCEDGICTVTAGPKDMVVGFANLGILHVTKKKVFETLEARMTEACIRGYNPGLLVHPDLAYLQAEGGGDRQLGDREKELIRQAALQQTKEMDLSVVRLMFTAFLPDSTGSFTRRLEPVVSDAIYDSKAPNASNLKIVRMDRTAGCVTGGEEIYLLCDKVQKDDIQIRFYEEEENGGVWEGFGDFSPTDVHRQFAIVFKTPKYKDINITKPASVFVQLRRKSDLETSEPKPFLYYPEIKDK

As for “CCGATTAACATCACCCCCGCCCCTGATGTTAATCGGGTCTTGATTCGCTTGACGCTGCTG”, the binding signal was found to be 4.47 z-score with GST-Ap-NF-kB RHD; 3.37 z-score in assay [1]; 3.72 z-score in assay [2]; 6.71 z-score with GST-Co-NF-kB; 4.74 z-score with GST-Dm-Relish; 4.27 z-score in the assay with GST-Aq-NF-kB. This sequence displayed a binding signal with GST-Hu-p50 of 3.7 z-score.
As for “CCGATTAACATCAAGGGGGATTATGATGTTAATCGGGTCTTGATTCGCTTGACGCTGCTG”, the binding signal was 8.36 z-score with GST-Ap-NF-kB RHD; 7.48 z-score in assay [1]; 8.59 z-score in assay [2]; 4.73 z-score with GST-Co-NF-kB; 6.5 z-score in the assay with GST-Dm-Relish; 6.85 z-score in the assay with GST-Aq-NF-kB. Also, in the assay with GST-Hu-p50, the binding signal stood at 7.48 z-score.
For “CCGATTAACATCAGGGAAATCTATGATGTTAATCGGGTCTTGATTCGCTTGACGCTGCTG”, the binding signal with GST-Ap-NF-kB RHD came to 3.65 z-score; in assay [1], 5.31 z-score; in assay [2], 6.44 z-score; in the assay with GST-Co-NF-kB it was 4.52 z-score; in the assay with GST-Dm-Relish, 1.64 z-score; with GST-Aq-NF-kB it was 4.71 z-score. The sequence further showed a binding signal with GST-Hu-p50 of 4.1 z-score.
“CCGATTAACATCAGGGGAATTACTGATGTTAATCGGGTCTTGATTCGCTTGACGCTGCTG”: the binding signal with GST-Ap-NF-kB RHD worked out at 8.73 z-score; in assay [1], 10.6 z-score; in assay [2], 10.2 z-score; with GST-Co-NF-kB, 7.45 z-score; with GST-Dm-Relish, 10.2 z-score; in the assay with GST-Aq-NF-kB, 8.27 z-score. Besides, the binding signal with GST-Hu-p50 amounted to 7.09 z-score.
Take “CCGATTAACATCAGGGGGTAACATGATGTTAATCGGGTCTTGATTCGCTTGACGCTGCTG”: the binding signal in the assay with GST-Ap-NF-kB RHD is 4.79 z-score; in assay [1], 3.69 z-score; in assay [2], 4.43 z-score; in the assay with GST-Co-NF-kB, 7.22 z-score; with GST-Dm-Relish, 2.49 z-score; in the assay with GST-Aq-NF-kB, 3.72 z-score. For the same sequence, the binding signal with GST-Hu-p50 stood at 4.06 z-score.
As for “CCGATTAACATCAGAATTCCCCATGATGTTAATCGGGTCTTGATTCGCTTGACGCTGCTG”, the binding signal is 8.83 z-score with GST-Ap-NF-kB RHD; 10.3 z-score in assay [1]; 9.9 z-score in assay [2]; 7.04 z-score in the assay with GST-Co-NF-kB; 6.72 z-score with GST-Dm-Relish; 6.99 z-score in the assay with GST-Aq-NF-kB. This sequence also came in with a binding signal in the assay with GST-Hu-p50 of 6.62 z-score.
On to “CCGATTAACATCAGGGAAAGTTATGATGTTAATCGGGTCTTGATTCGCTTGACGCTGCTG”, for which the binding signal with GST-Ap-NF-kB RHD is 3.92 z-score; in assay [1], 6.93 z-score; in assay [2], 6.19 z-score; with GST-Co-NF-kB, 4.08 z-score; in the assay with GST-Dm-Relish, 2.29 z-score; with GST-Aq-NF-kB, 6.81 z-score. In the assay with GST-Hu-p50, this sequence gave a binding signal of 4.76 z-score.
For the sequence “CCGATTAACATCAGGGGAAACCCTGATGTTAATCGGGTCTTGATTCGCTTGACGCTGCTG”, the binding signal with GST-Ap-NF-kB RHD worked out at 10.2 z-score; in assay [1], 11.4 z-score; in assay [2] it was 10.8 z-score; with GST-Co-NF-kB, 7.22 z-score; with GST-Dm-Relish it was 10 z-score; with GST-Aq-NF-kB it was 9.57 z-score. This sequence came in with a binding signal in the assay with GST-Hu-p50 of 7.44 z-score.
In the case of “CCGATTAACATCAAAATTTCCCGTGATGTTAATCGGGTCTTGATTCGCTTGACGCTGCTG”, the binding signal with GST-Ap-NF-kB RHD turned out to be 4.72 z-score; in assay [1], 6.89 z-score; in assay [2], 6.74 z-score; with GST-Co-NF-kB, 6.32 z-score; with GST-Dm-Relish it was 4.72 z-score; with GST-Aq-NF-kB, 6.67 z-score. For the same sequence, the binding signal with GST-Hu-p50 was found to be 4.8 z-score.
For “CCGATTAACATCAGGGGGAGAAATGATGTTAATCGGGTCTTGATTCGCTTGACGCTGCTG”, the binding signal in the assay with GST-Ap-NF-kB RHD is 7.1 z-score; in assay [1], 6.13 z-score; in assay [2], 7.48 z-score; with GST-Co-NF-kB it was 10.7 z-score; with GST-Dm-Relish it was 3.41 z-score; in the assay with GST-Aq-NF-kB, 4.8 z-score. In the assay with GST-Hu-p50, this sequence registered a binding signal of 6.45 z-score.
With “CCGATTAACATCAGGGAGATCCCTGATGTTAATCGGGTCTTGATTCGCTTGACGCTGCTG”, the binding signal in the assay with GST-Ap-NF-kB RHD stood at 7.41 z-score; in assay [1], 8.14 z-score; in assay [2], 4.37 z-score; in the assay with GST-Co-NF-kB, 1.54 z-score; with GST-Dm-Relish, 7.36 z-score; with GST-Aq-NF-kB it was 8.85 z-score. This sequence also gave a binding signal with GST-Hu-p50 of 4.68 z-score.
